Source: PubChem BioAssay (NCATS)
Inconclusive results are not listed. Entries that show only a call come without a potency. Unmarked numbers belong to inactive results. Activity calls are given as the source filed them. Calls follow the shape of the dose curve; as a rule, active = well fitted inhibition curve with a large enough effect; inconclusive = small, poorly fitted or top-dose-only effect; inactive = flat fitted curve, though single readings scatter.

System: astro (control astrocytes)
Test: Drug repurposing screens with cells derived from glioblastoma tumor samples (AID 1345199); also: nearly all actives have a fitted effect of over 40% in size
Conditions: viability, ATP luminescence, 48 h; series mostly up to 45.9 µM
Outline: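 Primary testing used CD133+ neurospheres from four GBM patients, seven concentrations, 48 h exposure and ATP-based viability; confirmation added three slower-growing patient lines.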
Potency is read from the fitted curve at half-maximal effect.

Row | SMILES | Potency
1 | N[C@@H](CCC(=O)N[C@@H](CS)C(=O)NCC(=O)O)C(=O)O | inactive
2 | O=C(CCCN1CCC(O)(c2ccc(Br)cc2)CC1)c1ccc(F)cc1 | inactive
3 | C#C[C@]1(OC(C)=O)CC[C@H]2[C@@H]3CCC4=C[C@@H](OC(C)=O)CC[C@@H]4[C@H]3CC[C@@]21C | inactive
4 | O=C(O)CNC(=O)c1ccccc1 | inactive
5 | CCCCCCC[N+](CC)(CC)CCCCc1ccc(Cl)cc1 | 8.91 µM (active)
6 | CC(C)(C)CC(C)(C)c1ccc(OCCOCC[N+](C)(C)Cc2ccccc2)cc1 | 20 µM (active)
7 | CC1(C)O[C@@H]2C[C@H]3[C@@H]4CCC5=CC(=O)CC[C@]5(C)[C@@]4(F)[C@@H](O)C[C@]3(C)[C@]2(C(=O)CCl)O1 | inactive
8 | CCC(C(=O)OCCN(CC)CC)c1ccccc1 (stereo not drawn) | inactive
9 | CCn1cc(C(=O)O)c(=O)c2cnc(N3CCCC3)nc21 | inactive
10 | CC(C)N=C(N)/N=C(\N)Nc1ccc(Cl)cc1 | inactive
11 | CC1(C)O[C@@H]2C[C@H]3[C@@H]4C[C@H](F)C5=CC(=O)CC[C@]5(C)[C@H]4[C@@H](O)C[C@]3(C)[C@]2(C(=O)CO)O1 | inactive
12 | CN=C(NC#N)Nc1ccc(C2=NNC(=O)CC2C)cc1 (stereo not drawn) | inactive
13 | C[C@@H]1C[C@H]2[C@@H]3C[C@H](F)C4=CC(=O)C(Cl)=C[C@]4(C)[C@@]3(F)[C@@H](O)C[C@]2(C)[C@@]1(O)C(=O)CO | inactive
14 | COc1cc2c(cc1OC)C(C(C(=O)N(CCc1ccc(OC)c(OC)c1OC)CCc1ccc(OC)c(OC)c1OC)c1ccccc1)=NCC2 (stereo not drawn) | inactive
15 | CCOC(=O)c1cccc(N)c1 | inactive
16 | CC(Cc1cccc(C(F)(F)F)c1)NCCOC(=O)c1ccccc1 (stereo not drawn) | inactive
17 | CC(C)COC(=O)OCN1C(=O)CN(CCN2CC(=O)N(COC(=O)OCC(C)C)C(=O)C2)CC1=O | inactive
18 | CC(=O)[C@H]1CC[C@H]2[C@@H]3C[C@H](C)C4=CC(=O)CC[C@]4(C)[C@H]3[C@@H](O)C[C@]12C | inactive
19 | CC1=C(C(=O)O)N2C(=O)[C@@H](NC(=O)[C@H](N)c3ccc(O)cc3)[C@H]2SC1 | inactive
20 | C1CCc2nnnn2CC1 | inactive

Row | SMILES | Potency
21 | CC(=O)O[C@H]1C[C@@H]2CC[C@@H]3[C@H](CC[C@@]4(C)[C@H]3C[C@H]([N+]3(C)CCCCC3)[C@@H]4OC(C)=O)[C@@]2(C)C[C@@H]1[N+]1(C)CCCCC1 | inactive
22 | COc1ccc(C2C(=O)c3ccccc3C2=O)cc1 | inactive
23 | CN(C)CCCOc1nn(Cc2ccccc2)c2ccccc12 | inactive
24 | Cc1c(C)n(CCN(C)C)c2ccc(C(=O)OCCN(C)C)cc12 | inactive
25 | O=c1c(-c2ccccc2)c1-c1ccccc1 | 12.6 µM (active)
26 | Cc1ccc(C(=O)C(C)CN2CCCCC2)cc1 (stereo not drawn) | inactive
27 | O=C1CCC(c2ccc(-n3ccnc3)cc2)=NN1 | inactive
28 | CN(C(=O)CN(CCO)CC(=O)N(C)C(C)(C)Cc1ccccc1)C(C)(C)Cc1ccccc1 | inactive
29 | Cc1ccnc(NS(=O)(=O)c2ccc(N)cc2)n1 | inactive
30 | COc1cccc(OC)c1C(=O)N[C@@H]1C(=O)N2[C@@H]1SC(C)(C)[C@@H]2C(=O)O | inactive
31 | CN1C(CCl)Nc2cc(Cl)c(S(N)(=O)=O)cc2S1(=O)=O (stereo not drawn) | inactive
32 | OC(CCN1CCCCC1)(c1ccccc1)c1ccccc1 | inactive
33 | Cc1ccc(O)c2ncccc12 | inactive
34 | CCCCCCCCCCCCCCCC[N+](C)(C)CC | 5.62 µM (active)
35 | COc1cc(C(=S)N2CCOCC2)cc(OC)c1OC | inactive
36 | Cc1cc(O)c(C(C)C)cc1Cl | inactive
37 | CCOC(=O)COc1ccc2c(C)c(CCN(CC)CC)c(=O)oc2c1Cl | inactive
38 | CCCCS(=O)(=O)N[C@@H](Cc1ccc(OCCCCC2CCNCC2)cc1)C(=O)O | inactive
39 | CCCCCCCCCCOCC(O)CN (stereo not drawn) | 28.2 µM (active)
40 | CCOC(=O)n1ccn(C)c1=S | inactive

Row | SMILES | Potency
41 | O=C(COc1ccc(Cl)cc1)N1CCN(Cc2ccc3c(c2)OCO3)CC1 | inactive
42 | Oc1cc(O)c2c(c1)O[C@H](c1ccc(O)c(O)c1)[C@H](O)C2 | inactive
43 | N[C@@H](Cc1cnc[nH]1)C(=O)O | inactive
44 | Nc1ccc(/C=C/c2ccc(N)cc2S(=O)(=O)O)c(S(=O)(=O)O)c1 | inactive
45 | COc1ccc(OC)c(C(O)CNC(=O)CN)c1 (stereo not drawn) | inactive
46 | CNCC[C@@H](Oc1ccccc1C)c1ccccc1 | inactive
47 | COc1cc2c(cc1OC)C(=O)C(CC1CCN(Cc3ccccc3)CC1)C2 (stereo not drawn) | inactive
48 | NC(=O)c1cc[n+](CC2=C(C(=O)[O-])N3C(=O)[C@@H](NC(=O)Cc4cccs4)[C@H]3SC2)cc1 | inactive
49 | OC[C@H]1O[C@@H](n2cnc3c(=S)nc[nH]c32)[C@H](O)[C@@H]1O | inactive
50 | CCCSS/C(CCO)=C(\C)N(C=O)Cc1cnc(C)nc1N | 22.4 µM (active)
51 | NCCCC[C@H](N[C@@H](CCc1ccccc1)C(=O)O)C(=O)N1CCC[C@H]1C(=O)O | inactive
52 | O=c1ccc2ccccc2o1 | inactive
53 | CN(C)CCOc1ccccc1Cc1ccccc1 | inactive
54 | C#C[C@]1(O)CC[C@H]2[C@@H]3CCc4cc(OC5CCCC5)ccc4[C@H]3CC[C@@]21C | 22.4 µM (active)
55 | CCN1CCCC1=O | inactive
56 | CNC(=O)CN(CCN(CCN(CC(=O)[O-])CC(=O)NC)CC(=O)[O-])CC(=O)[O-].O.[Gd+3] | inactive
57 | O=c1[nH]c(=O)n([C@H]2C[C@H](O)[C@@H](CO)O2)cc1C(F)(F)F | inactive
58 | Cc1c(N(C)CS(=O)(=O)O)c(=O)n(-c2ccccc2)n1C | inactive
